# Data from PubChem BioAssay (EPA / NIEHS).
# Calls of active or inactive are those of the source. Rule for the calls: active = hit-call score of the fitted dose curve at least 0.9, where 1 is the maximum; inactive = score below 0.9.
# How the values were obtained:
# [1] = read-out: Macrophage colony-stimulating factor (MCSF), CSF1 (gene 1435); test: BSK_hDFCGF_MCSF: BioMAP Diversity Plus: hDFCGF Assay for Macrophage colony-stimulating factor (MCSF) Biomarker Activity (AID 2283060); conditions: primary human foreskin fibroblasts; actives raise or lower the signal
# How it was run: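 M-CSF levels read by ELISA at 24 h post-dosing in human skin fibroblasts. Parallel cultures stained with SRB assessed cytotoxicity at the same time point; response fitted in both directions against the DMSO baseline.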
# [2] = BSK_hDFCGF_SRB: Viability Assessment in the BioMAP Diversity Plus: hDFCGF Assay (AID 2283061); conditions: primary human foreskin fibroblasts;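 note: cells exposed to compound for 24 h before the read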
# How it was run: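 Viability was read as total protein: after 10% TCA fixation, wells were stained with 0.1% sulforhodamine B and read at 560 nm. Primary human foreskin fibroblasts were dosed for 24 h, with bidirectional fitting versus DMSO.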
# [3] = read-out: TIMP metallopeptidase inhibitor 1 (TIMP1), TIMP1 (gene 7076); test: BSK_hDFCGF_TIMP1: BioMAP Diversity Plus: hDFCGF Assay for TIMP metallopeptidase inhibitor 1 (TIMP1) Biomarker Activity (AID 2283062); conditions: primary human foreskin fibroblasts; actives raise or lower the signal
# How it was run: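 TIMP-1 measured by ELISA 24 h after chemical dosing of primary human skin fibroblasts, with gain or loss fitted relative to DMSO. Parallel SRB staining (560 nm) monitored overt cytotoxicity.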
# [4] = read-out: Matrix Metallopeptidase 1 (MMP1), MMP1 (gene 4312); test: BSK_hDFCGF_MMP1: BioMAP Diversity Plus: hDFCGF Assay for Matrix Metallopeptidase 1 (MMP1) Biomarker Activity (AID 2283064); conditions: primary human foreskin fibroblasts; actives raise or lower the signal
# How it was run: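 hDFCGF primary fibroblasts (human foreskin); chemical added; 24 h; MMP1 by ELISA; bidirectional fit vs DMSO.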
# [5] = read-out: Vascular cell adhesion molecule 1 (VCAM1), VCAM1 (gene 7412); test: BSK_hDFCGF_VCAM1: BioMAP Diversity Plus: hDFCGF Assay for Vascular cell adhesion molecule 1 (VCAM1) Biomarker Activity (AID 2283065); conditions: primary human foreskin fibroblasts; actives raise or lower the signal;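 for AC50: VCAM-1 protein level quantified by ELISA after 24 h chemical exposure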
# How it was run: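 ELISA readout of VCAM-1 on human dermal fibroblast primary cultures, 24 h after chemical exposure. Gain or loss of signal fitted in both directions against DMSO baseline.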
# [6] = read-out: Plasminogen activator inhibitor-1 (PAI1), SERPINE1 (gene 5054); test: BSK_hDFCGF_PAI1: BioMAP Diversity Plus: hDFCGF Assay for Plasminogen activator inhibitor-1 (PAI1) Biomarker Activity (AID 2283066); conditions: primary human foreskin fibroblasts; actives raise or lower the signal
# How it was run: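 Human foreskin fibroblast primary cells, 24 h chemical exposure; PAI-1 measured by ELISA. Bidirectional fitting relative to DMSO; parallel cultures stained with SRB for total protein to flag overt cytotoxicity.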
# [7] = read-out: Intercellular Adhesion Molecule 1 (ICAM1), ICAM1 (gene 3383); test: BSK_KF3CT_ICAM1: BioMAP Diversity Plus: KF3CT Assay for Intercellular Adhesion Molecule 1 (ICAM1) Biomarker Activity (AID 2283067); conditions: primary human keratinocytes with fibroblasts; actives raise or lower the signal
# How it was run: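 Cell-surface ICAM-1 was measured by ELISA 24 h after dosing primary human skin keratinocytes co-cultured with fibroblasts. Parallel SRB staining tracked overt cytotoxicity. Gain or loss of signal was fitted relative to DMSO.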
# [8] = read-out: Interferon-gamma inducible Protein 10 (IP10), CXCL10 (gene 3627); test: BSK_KF3CT_IP10: BioMAP Diversity Plus: KF3CT Assay for Interferon-gamma inducible Protein 10 (IP10) Biomarker Activity (AID 2283068); conditions: primary human keratinocytes with fibroblasts; actives raise or lower the signal
# How it was run: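 Signal is secreted/surface IP-10 by ELISA in a human primary skin co-culture of keratinocytes and foreskin fibroblasts, taken 24 h post-dosing; DMSO served as negative control.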
# [9] = BSK_KF3CT_SRB: Viability Assessment in the BioMAP Diversity Plus: KF3CT Assay (AID 2283069); conditions: primary human keratinocytes with fibroblasts;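 note: total protein by sulforhodamine B staining as a cytotoxicity measure; read 24 h after compound addition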
# How it was run: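 Keratinocytes co-cultured with foreskin fibroblasts (human primary); chemical added, 24 h; fix 10% TCA, stain 0.1% SRB, A560. Bidirectional fit vs DMSO.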
# [10] = read-out: Interleukin-1 alpha (IL1a), IL1A (gene 3552); test: BSK_KF3CT_IL1a: BioMAP Diversity Plus: KF3CT Assay for Interleukin-1 alpha (IL1a) Biomarker Activity (AID 2283070); conditions: primary human keratinocytes with fibroblasts; actives raise or lower the signal
# How it was run: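 Chemicals were dosed onto co-cultured human keratinocytes and foreskin fibroblasts, IL-1a was quantified by ELISA at 24 h, and activity was fitted in both directions relative to DMSO controls.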
# [11] = read-out: TIMP metallopeptidase inhibitor 2 (TIMP2), TIMP2 (gene 7077); test: BSK_KF3CT_TIMP2: BioMAP Diversity Plus: KF3CT Assay for TIMP metallopeptidase inhibitor 2 (TIMP2) Biomarker Activity (AID 2283071); conditions: primary human keratinocytes with fibroblasts; actives raise or lower the signal
# How it was run: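 Co-culture of human primary keratinocytes and foreskin fibroblasts, measured 24 h after chemical dosing. TIMP-2 quantified by ELISA and fitted in both directions relative to DMSO. Cytotoxicity checked in parallel cultures by SRB total-protein staining.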
# [12] = read-out: Transforming growth factor beta 1 (TGFb1), TGFB1 (gene 7040); test: BSK_KF3CT_TGFb1: BioMAP Diversity Plus: KF3CT Assay for Transforming growth factor beta 1 (TGFb1) Biomarker Activity (AID 2283072); conditions: primary human keratinocytes with fibroblasts; actives raise or lower the signal
# How it was run: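 Human keratinocyte/foreskin fibroblast co-culture; TGF-b1 measured by ELISA 24 h after dosing, fitted bidirectionally versus DMSO. Cytotoxicity checked in parallel cultures by total protein (SRB staining, 560 nm).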
# [13] = read-out: C-C motif chemokine 2 (Homo sapiens) (UniProt P13500); test: BSK_KF3CT_MCP1: BioMAP Diversity Plus: KF3CT Assay for Monocyte Chemoattractant Protein 1 (MCP1/CCL2) Biomarker Activity (AID 2283073); conditions: primary human keratinocytes with fibroblasts; actives raise or lower the signal
# How it was run: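 ELISA read-out of MCP-1, 24 h post-dose, in primary human skin keratinocytes co-cultured with fibroblasts. Parallel SRB staining monitors cytotoxicity; changes fitted both directions relative to DMSO.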
# [14] = read-out: Matrix Metallopeptidase 9 (MMP9), MMP9 (gene 4318); test: BSK_KF3CT_MMP9: BioMAP Diversity Plus: KF3CT Assay for Matrix Metallopeptidase 9 (MMP9) Biomarker Activity (AID 2283074); conditions: primary human keratinocytes with fibroblasts; actives raise or lower the signal;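 for AC50: MMP9 protein level quantified by ELISA in the co-culture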
# How it was run: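 Human keratinocyte/foreskin fibroblast co-culture; compound added; 24 h; MMP-9 by ELISA; bidirectional fit vs DMSO baseline.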
# [15] = read-out: urokinase plasminogen activator (uPA), PLAU (gene 5328); test: BSK_KF3CT_uPA: BioMAP Diversity Plus: KF3CT Assay for urokinase plasminogen activator (uPA) Biomarker Activity (AID 2283075); conditions: primary human keratinocytes with fibroblasts; actives raise or lower the signal
# How it was run: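 ELISA readout of uPA, analyzed for signal gain or loss relative to DMSO, from a human primary keratinocyte–foreskin fibroblast co-culture measured 24 h after chemical treatment.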
# CD40, CD40 (gene 958) = test: BSK_LPS_CD40: BioMAP Diversity Plus: LPS Assay for CD40 Biomarker Activity (AID 2283076); conditions: primary human HUVEC with PBMC; actives raise or lower the signal
# How it was run: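 In the LPS system of human endothelial cells with peripheral blood mononuclear cells, CD40 levels were read by ELISA 24 h post-treatment. Signal changes in either direction were fitted against the DMSO baseline, with parallel SRB protein staining.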
# [16] = read-out: E-selectin (Homo sapiens) (UniProt P16581); test: BSK_LPS_Eselectin: BioMAP Diversity Plus: LPS Assay for Eselectin Biomarker Activity (AID 2283077); conditions: primary human HUVEC with PBMC; actives raise or lower the signal
# How it was run: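 E-selectin ELISA on LPS-stimulated endothelial cell/PBMC co-cultures, read 24 h post-treatment; gains and losses fitted against DMSO. Parallel SRB staining (0.1% SRB after 10% TCA fixation, 560 nm) flags overt cytotoxicity.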
# [17] = BSK_LPS_SRB: Viability Assessment in the BioMAP Diversity Plus: LPS Assay (AID 2283079); conditions: primary human HUVEC with PBMC;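 note: total protein by sulforhodamine B absorbance as a cytotoxicity measure; measured one day after compound addition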
# How it was run: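 SRB viability endpoint: cells fixed with 10% TCA, stained with 0.1% SRB, read at 560 nm, 24 h post-dose. HUVEC/PBMC co-culture; signal change in either direction scored relative to DMSO.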
# [18] = read-out: Interleukin-8 (IL8), CXCL8 (gene 3576); test: BSK_LPS_IL8: BioMAP Diversity Plus: LPS Assay for Interleukin-8 (IL8) Biomarker Activity (AID 2283078); conditions: primary human HUVEC with PBMC; actives raise or lower the signal
# How it was run: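 ELISA read-out of IL-8 after 24 h chemical treatment of LPS-activated endothelial/PBMC human primary co-cultures. Changes either up or down relative to DMSO; overt cytotoxicity checked by sulforhodamine B staining in parallel wells.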
# Chain of E-selectin (Homo sapiens) (P16581 whole entry, looked up): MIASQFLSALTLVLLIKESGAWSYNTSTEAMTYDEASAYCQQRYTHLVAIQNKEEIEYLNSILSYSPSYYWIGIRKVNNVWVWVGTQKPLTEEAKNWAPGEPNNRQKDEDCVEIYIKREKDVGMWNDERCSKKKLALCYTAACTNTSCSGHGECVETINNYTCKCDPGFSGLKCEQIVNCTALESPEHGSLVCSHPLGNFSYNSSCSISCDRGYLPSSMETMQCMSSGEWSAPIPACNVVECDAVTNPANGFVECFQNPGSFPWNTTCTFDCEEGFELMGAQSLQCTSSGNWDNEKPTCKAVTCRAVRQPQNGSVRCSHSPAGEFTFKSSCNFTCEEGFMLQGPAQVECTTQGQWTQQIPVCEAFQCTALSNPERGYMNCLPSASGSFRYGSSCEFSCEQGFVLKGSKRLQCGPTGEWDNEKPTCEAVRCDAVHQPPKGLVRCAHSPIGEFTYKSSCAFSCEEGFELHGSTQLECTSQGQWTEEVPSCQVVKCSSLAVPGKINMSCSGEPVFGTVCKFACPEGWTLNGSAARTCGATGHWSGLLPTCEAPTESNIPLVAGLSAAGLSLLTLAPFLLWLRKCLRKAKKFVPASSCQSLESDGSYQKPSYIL
structure (smiles),measurement,setting,value
COP(=O)(OC)C(O)C(Cl)(Cl)Cl (centres undefined),outcome,[1],inactive
same,outcome,[2],inactive
same,outcome,[3],inactive
same,outcome,[4],inactive
same,outcome,[5],inactive
same,outcome,[6],inactive
same,outcome,[7],inactive
same,outcome,[8],inactive
same,outcome,[9],inactive
same,outcome,[10],inactive
same,outcome,[11],inactive
same,outcome,[12],inactive
same,outcome,[13],inactive
same,outcome,[14],inactive
same,outcome,[15],inactive
same,outcome,"CD40, CD40 (gene 958)",inactive
same,outcome,[16],inactive
same,outcome,[17],inactive
COc1cccc(C(=O)NN(C(=O)c2cc(C)cc(C)c2)C(C)(C)C)c1C,outcome,[1],inactive
same,outcome,[2],inactive
same,outcome,[3],inactive
same,outcome,[4],inactive
same,outcome,[5],inactive
same,outcome,[6],inactive
same,outcome,[8],inactive
same,outcome,[9],inactive
same,outcome,[10],inactive
same,outcome,[11],inactive
same,outcome,[12],inactive
same,outcome,[13],inactive
same,outcome,[14],inactive
same,outcome,[15],inactive
same,outcome,"CD40, CD40 (gene 958)",inactive
same,outcome,[16],inactive
same,outcome,[18],inactive
same,outcome,[17],inactive
CCOP(=S)(Oc1cnc(C(C)(C)C)nc1)OC(C)C (centres undefined),AC50,[1],20 µM (active)
same,AC50,[2],37 µM (active)
same,outcome,[3],inactive
same,outcome,[4],inactive
same,AC50,[5],26.8 µM (active)
same,outcome,[6],inactive
same,AC50,[8],18.4 µM (active)
same,AC50,[9],31.4 µM (active)
same,AC50,[10],24.1 µM (active)
same,AC50,[11],38.4 µM (active)
same,outcome,[12],inactive
same,outcome,[13],inactive
same,AC50,[14],27.1 µM (active)
same,outcome,[15],inactive
same,AC50,"CD40, CD40 (gene 958)",37.9 µM (active)
same,AC50,[18],30.5 µM (active)
same,AC50,[17],30.3 µM (active)
C[Si](Cn1cncn1)(c1ccc(F)cc1)c1ccc(F)cc1,outcome,[1],inactive
same,outcome,[2],inactive
same,outcome,[3],inactive
same,outcome,[4],inactive
same,outcome,[5],inactive
same,outcome,[6],inactive
same,outcome,[8],inactive
same,outcome,[9],inactive
same,outcome,[10],inactive
same,outcome,[11],inactive
same,outcome,[12],inactive
same,outcome,[13],inactive
same,outcome,[14],inactive
same,outcome,[15],inactive
same,outcome,"CD40, CD40 (gene 958)",inactive
same,AC50,[16],15 µM (active)
same,outcome,[18],inactive
same,outcome,[17],inactive
CCCCOC(=O)c1ccccc1C(=O)O,outcome,[1],inactive
same,outcome,[2],inactive
same,outcome,[3],inactive
same,outcome,[4],inactive
same,outcome,[5],inactive
same,outcome,[6],inactive
same,outcome,[7],inactive
same,outcome,[8],inactive
same,outcome,[9],inactive
same,outcome,[10],inactive
same,outcome,[11],inactive
same,outcome,[12],inactive
same,outcome,[13],inactive
same,outcome,[14],inactive
same,outcome,[15],inactive
same,outcome,"CD40, CD40 (gene 958)",inactive
same,outcome,[18],inactive
same,outcome,[17],inactive
